# Source: paper PMC7862700, “An all-to-all approach to the identification of sequence-specific readers for epigenetic DNA modifications on cytosine”
# How the values were obtained:
# Test in all cases: DAPPL (digital affinity profiling via proximity ligation, sequencing); 10 mM Tris-HCl pH 7.5, 50 mM NaCl, 1 mM DTT, 4% glycerol, room temperature, 30 min; GST-TFs on glutathione beads, 16-mer random dsDNA library, 0.1% formaldehyde crosslink after washing; high values mean tight binding
# [1] = molecular target: T1, FLI1 (Homo sapiens, UniProt Q01543 1-452); settings: protein: recombinant; tags: N-terminal GST; dsDNA, one strand shown
# T1 sequence: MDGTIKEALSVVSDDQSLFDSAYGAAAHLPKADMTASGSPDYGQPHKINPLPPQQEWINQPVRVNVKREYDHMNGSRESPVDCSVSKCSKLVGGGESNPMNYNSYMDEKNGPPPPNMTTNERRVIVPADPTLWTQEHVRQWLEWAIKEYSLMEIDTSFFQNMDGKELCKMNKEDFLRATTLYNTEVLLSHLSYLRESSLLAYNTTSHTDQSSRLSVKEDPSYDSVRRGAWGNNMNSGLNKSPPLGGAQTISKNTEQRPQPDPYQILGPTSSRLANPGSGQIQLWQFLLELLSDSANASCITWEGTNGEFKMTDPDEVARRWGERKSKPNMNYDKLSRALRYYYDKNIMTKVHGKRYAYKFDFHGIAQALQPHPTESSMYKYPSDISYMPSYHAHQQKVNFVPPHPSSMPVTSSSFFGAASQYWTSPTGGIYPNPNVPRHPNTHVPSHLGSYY
# Summary of the method: (§1)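 The binding signal reported is, for every hexamer, its read frequency for a factor over its read frequency for the tag-only sample. Reads came from pools of yeast-expressed, GST-fused human transcription factors on glutathione beads, barcoded with DNA and mixed with that sample, which were incubated with 200 nmole of a random double-stranded 16-mer DNA library in Tris/NaCl/DTT/glycerol buffer at room temperature for 30 min. After washing, the pools were crosslinked with 0.1% formaldehyde, proximity-ligated with BsaI/T4 ligase for 1 h at 37 °C, PCR-amplified and sequenced on an Illumina NextSeq500.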
# [2] = molecular target: T2, ELK1 (Homo sapiens, UniProt P19419 1-428); settings: protein: recombinant; tags: N-terminal GST; dsDNA, one strand shown
# T2 sequence: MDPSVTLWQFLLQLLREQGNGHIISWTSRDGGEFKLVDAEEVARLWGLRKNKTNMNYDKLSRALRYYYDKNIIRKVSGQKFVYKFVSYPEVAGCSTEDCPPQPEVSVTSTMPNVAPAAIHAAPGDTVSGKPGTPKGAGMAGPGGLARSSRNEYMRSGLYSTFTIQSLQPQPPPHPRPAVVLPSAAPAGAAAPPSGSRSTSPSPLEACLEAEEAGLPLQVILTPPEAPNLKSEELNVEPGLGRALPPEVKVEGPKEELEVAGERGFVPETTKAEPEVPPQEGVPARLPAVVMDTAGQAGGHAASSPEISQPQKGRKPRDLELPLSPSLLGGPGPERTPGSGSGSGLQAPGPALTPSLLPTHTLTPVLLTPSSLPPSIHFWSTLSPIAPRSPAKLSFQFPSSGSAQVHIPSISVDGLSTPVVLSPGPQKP
# Summary of the method: as §1
# [3] = molecular target: T3, GABPA (Homo sapiens, UniProt Q06546 1-454); settings: protein: recombinant; tags: N-terminal GST; dsDNA, one strand shown
# T3 sequence: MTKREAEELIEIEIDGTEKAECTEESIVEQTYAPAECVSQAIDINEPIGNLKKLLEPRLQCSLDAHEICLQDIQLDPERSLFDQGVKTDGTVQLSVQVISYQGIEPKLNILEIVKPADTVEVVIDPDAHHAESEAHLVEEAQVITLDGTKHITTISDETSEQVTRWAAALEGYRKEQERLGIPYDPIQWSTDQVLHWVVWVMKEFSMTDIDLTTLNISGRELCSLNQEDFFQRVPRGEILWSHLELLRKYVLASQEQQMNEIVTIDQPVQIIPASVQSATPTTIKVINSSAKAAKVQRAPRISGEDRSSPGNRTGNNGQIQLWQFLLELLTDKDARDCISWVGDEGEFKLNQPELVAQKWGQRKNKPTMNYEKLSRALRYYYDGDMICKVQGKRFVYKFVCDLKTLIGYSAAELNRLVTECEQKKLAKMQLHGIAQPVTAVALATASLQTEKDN
# Summary of the method: as §1
# [4] = molecular target: T4, ERG (Homo sapiens, UniProt P11308 1-479); settings: protein: recombinant; tags: N-terminal GST; dsDNA, one strand shown
# T4 sequence: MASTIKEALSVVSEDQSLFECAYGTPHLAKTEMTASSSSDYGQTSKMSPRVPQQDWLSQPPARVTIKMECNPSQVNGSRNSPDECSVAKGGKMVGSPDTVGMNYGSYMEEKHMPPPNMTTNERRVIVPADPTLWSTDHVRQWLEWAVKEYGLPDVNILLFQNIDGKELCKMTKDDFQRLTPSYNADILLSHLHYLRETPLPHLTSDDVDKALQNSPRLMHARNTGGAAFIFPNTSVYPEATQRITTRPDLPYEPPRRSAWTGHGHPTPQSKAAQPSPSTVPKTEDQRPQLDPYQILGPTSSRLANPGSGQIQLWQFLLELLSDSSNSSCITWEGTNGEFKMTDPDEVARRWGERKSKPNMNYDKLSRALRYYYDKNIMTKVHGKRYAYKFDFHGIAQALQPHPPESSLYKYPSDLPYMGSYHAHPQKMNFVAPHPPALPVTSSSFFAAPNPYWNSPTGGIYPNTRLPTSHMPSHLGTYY
# Summary of the method: as §1
# [5] = molecular target: ELF1 (Homo sapiens, UniProt P32519 1-619); settings: protein: recombinant; tags: N-terminal GST; dsDNA, one strand shown
# ELF1, sequence (P32519 whole entry): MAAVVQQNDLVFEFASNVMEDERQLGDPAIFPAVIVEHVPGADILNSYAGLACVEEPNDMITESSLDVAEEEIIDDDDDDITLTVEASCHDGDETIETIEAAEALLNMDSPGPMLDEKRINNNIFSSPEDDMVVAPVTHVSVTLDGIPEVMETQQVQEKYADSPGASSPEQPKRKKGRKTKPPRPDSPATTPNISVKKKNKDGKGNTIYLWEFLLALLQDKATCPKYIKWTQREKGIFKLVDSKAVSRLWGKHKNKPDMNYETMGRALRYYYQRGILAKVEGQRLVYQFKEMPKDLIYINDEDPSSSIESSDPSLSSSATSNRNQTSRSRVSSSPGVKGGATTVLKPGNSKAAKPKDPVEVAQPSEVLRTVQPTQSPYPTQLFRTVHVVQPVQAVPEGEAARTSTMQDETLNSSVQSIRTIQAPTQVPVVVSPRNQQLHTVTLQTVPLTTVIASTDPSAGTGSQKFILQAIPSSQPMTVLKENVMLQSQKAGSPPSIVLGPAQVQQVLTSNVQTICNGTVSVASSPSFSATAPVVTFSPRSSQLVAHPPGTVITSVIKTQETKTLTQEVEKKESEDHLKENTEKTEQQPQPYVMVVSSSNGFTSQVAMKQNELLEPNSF
# Summary of the method: as §1
# [6] = molecular target: T5, EHF (Homo sapiens, UniProt Q9NZC4 1-300); settings: protein: recombinant; tags: N-terminal GST; dsDNA, one strand shown
# T5 sequence: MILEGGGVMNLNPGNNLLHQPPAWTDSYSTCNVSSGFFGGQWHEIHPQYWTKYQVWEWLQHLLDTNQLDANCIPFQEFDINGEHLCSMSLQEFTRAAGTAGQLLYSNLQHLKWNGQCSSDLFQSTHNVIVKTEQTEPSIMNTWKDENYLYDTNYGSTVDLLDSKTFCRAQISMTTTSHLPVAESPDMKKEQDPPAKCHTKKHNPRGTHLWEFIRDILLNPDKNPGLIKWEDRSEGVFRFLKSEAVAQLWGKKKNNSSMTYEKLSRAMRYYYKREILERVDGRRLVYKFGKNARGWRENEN
# Summary of the method: as §1
# [7] = molecular target: SPI1 (Homo sapiens, UniProt P17947 1-270); settings: protein: recombinant; tags: N-terminal GST; dsDNA, one strand shown
# Summary of the method: as §1
# [8] = molecular target: SPIB (Homo sapiens, UniProt Q01892 1-262); settings: protein: recombinant; tags: N-terminal GST; dsDNA, one strand shown
# SPIB, sequence (Q01892 whole entry): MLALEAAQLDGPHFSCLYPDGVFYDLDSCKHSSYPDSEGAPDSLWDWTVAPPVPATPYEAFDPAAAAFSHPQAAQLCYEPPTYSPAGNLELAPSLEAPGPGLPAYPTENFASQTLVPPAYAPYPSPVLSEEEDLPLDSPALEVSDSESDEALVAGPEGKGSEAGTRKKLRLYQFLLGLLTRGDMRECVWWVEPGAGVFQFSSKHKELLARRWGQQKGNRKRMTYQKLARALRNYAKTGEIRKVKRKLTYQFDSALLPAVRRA
# Summary of the method: as §1
# [9] = molecular target: T6, ELK3 (Homo sapiens, UniProt P41970 1-407); settings: protein: recombinant; tags: N-terminal GST; dsDNA, one strand shown
# T6 sequence: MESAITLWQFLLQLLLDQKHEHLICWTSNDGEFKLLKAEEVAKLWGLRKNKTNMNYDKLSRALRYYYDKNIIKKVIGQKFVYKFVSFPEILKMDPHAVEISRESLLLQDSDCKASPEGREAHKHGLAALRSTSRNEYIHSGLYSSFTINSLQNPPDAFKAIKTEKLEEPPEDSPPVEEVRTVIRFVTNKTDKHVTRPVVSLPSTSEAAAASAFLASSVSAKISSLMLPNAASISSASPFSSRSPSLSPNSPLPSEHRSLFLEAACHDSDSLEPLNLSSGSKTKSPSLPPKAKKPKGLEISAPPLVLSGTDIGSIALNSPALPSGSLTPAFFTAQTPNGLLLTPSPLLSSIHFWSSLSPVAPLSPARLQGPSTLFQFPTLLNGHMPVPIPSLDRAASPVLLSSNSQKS
# Summary of the method: as §1
# [10] = molecular target: T7, FEV (Homo sapiens, UniProt Q99581 1-238); settings: protein: recombinant; tags: N-terminal GST; dsDNA, one strand shown
# T7 sequence: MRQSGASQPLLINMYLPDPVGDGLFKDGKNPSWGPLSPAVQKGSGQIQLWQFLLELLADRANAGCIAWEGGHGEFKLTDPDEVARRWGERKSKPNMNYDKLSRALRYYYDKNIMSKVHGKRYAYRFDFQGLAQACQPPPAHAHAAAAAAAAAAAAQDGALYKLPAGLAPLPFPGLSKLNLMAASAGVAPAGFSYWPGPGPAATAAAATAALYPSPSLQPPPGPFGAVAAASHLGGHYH
# Summary of the method: as §1
# [11] = molecular target: ETV5 (Homo sapiens, UniProt P41161 1-510); settings: protein: recombinant; tags: N-terminal GST; dsDNA, one strand shown
# ETV5, sequence (P41161 whole entry): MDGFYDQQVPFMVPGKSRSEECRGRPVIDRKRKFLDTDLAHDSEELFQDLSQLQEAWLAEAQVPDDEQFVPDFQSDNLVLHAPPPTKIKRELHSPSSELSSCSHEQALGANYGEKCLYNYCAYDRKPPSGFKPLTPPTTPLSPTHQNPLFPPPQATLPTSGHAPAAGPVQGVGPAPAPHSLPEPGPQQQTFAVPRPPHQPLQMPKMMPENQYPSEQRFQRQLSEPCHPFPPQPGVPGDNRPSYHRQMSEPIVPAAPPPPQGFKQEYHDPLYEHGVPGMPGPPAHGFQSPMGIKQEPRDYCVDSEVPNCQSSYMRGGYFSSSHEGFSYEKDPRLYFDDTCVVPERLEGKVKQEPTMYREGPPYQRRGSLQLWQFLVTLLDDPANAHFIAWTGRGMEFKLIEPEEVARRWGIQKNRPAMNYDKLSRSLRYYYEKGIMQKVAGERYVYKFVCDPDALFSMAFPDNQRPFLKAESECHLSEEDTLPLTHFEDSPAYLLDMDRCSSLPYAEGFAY
# Summary of the method: as §1
# [12] = molecular target: HSF1 (Homo sapiens, UniProt Q00613 1-529); settings: protein: recombinant; tags: N-terminal GST; chain copies: 3; dsDNA, one strand shown
# HSF1, sequence (Q00613 whole entry): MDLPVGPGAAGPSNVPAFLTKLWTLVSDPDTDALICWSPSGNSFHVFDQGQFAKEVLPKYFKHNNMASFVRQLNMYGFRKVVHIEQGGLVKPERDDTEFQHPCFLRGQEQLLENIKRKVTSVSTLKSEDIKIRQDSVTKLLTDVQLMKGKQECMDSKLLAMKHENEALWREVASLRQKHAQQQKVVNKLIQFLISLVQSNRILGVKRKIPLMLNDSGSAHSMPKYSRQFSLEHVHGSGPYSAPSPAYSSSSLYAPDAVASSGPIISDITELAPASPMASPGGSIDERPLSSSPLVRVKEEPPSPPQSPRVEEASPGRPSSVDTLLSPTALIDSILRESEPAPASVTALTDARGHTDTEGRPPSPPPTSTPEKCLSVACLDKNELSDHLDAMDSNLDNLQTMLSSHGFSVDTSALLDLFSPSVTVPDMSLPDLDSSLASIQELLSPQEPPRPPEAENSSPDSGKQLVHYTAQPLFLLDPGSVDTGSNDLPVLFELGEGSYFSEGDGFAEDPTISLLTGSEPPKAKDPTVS
# Summary of the method: as §1
# [13] = molecular target: T8, SPIC (Homo sapiens, UniProt Q8N5J4 1-248); settings: protein: recombinant; tags: N-terminal GST; dsDNA, one strand shown
# T8 sequence: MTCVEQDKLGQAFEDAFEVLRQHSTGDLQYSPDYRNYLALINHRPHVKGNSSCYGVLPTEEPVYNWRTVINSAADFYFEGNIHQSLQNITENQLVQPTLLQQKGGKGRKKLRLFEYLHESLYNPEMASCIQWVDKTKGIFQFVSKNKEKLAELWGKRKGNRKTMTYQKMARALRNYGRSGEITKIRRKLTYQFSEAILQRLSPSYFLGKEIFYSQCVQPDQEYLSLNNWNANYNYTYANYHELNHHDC
# Summary of the method: as §1
# [14] = molecular target: ELF4 (Homo sapiens, UniProt Q99607 1-663); settings: protein: recombinant; tags: N-terminal GST; dsDNA, one strand shown
# ELF4, sequence (Q99607 whole entry): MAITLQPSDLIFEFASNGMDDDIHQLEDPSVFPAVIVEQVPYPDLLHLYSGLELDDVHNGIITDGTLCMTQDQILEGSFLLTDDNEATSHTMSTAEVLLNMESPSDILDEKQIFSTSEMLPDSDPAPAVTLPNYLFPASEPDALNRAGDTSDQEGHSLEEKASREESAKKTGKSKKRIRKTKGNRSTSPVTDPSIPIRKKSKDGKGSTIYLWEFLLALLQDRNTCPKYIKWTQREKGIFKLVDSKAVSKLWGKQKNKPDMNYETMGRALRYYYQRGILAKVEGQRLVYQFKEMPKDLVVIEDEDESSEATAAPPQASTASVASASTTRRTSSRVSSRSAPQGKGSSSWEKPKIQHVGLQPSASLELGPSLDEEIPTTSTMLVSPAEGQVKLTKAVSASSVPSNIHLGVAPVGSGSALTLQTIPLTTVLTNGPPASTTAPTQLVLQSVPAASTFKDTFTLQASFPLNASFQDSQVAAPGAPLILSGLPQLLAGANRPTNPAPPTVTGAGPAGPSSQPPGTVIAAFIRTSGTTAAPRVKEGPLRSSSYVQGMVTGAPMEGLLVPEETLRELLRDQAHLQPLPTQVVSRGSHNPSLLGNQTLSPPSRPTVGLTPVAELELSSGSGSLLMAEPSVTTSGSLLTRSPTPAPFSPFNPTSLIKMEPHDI
# Summary of the method: as §1
# [15] = molecular target: T9, ELK4 (Homo sapiens, UniProt P28324-2 1-405); settings: protein: recombinant; tags: N-terminal GST; dsDNA, one strand shown
# T9 sequence: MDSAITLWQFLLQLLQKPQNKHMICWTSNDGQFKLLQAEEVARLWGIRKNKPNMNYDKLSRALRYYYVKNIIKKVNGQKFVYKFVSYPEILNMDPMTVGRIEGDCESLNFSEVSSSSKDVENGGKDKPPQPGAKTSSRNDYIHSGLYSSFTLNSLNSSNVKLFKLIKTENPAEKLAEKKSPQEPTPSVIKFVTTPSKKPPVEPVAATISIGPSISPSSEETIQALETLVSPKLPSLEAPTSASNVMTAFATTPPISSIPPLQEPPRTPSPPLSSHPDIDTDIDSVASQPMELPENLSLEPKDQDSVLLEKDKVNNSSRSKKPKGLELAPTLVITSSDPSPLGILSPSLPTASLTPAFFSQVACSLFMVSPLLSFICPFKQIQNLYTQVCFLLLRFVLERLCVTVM
# Summary of the method: as §1
# [16] = molecular target: T10, ETV2 (Homo sapiens, UniProt O00321 1-342); settings: protein: recombinant; tags: N-terminal GST; dsDNA, one strand shown
# T10 sequence: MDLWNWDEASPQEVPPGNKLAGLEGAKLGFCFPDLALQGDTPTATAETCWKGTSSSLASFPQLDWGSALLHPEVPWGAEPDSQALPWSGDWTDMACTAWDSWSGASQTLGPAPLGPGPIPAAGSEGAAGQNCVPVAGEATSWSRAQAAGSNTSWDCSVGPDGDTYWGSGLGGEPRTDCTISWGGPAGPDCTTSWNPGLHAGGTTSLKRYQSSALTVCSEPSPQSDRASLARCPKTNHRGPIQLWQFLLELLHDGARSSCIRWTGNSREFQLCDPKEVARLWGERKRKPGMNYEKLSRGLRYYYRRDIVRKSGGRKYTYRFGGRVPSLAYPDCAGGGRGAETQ
# Summary of the method: as §1
# [17] = molecular target: T11, ELF3 (Homo sapiens, UniProt P78545 1-371); settings: protein: recombinant; tags: N-terminal GST; dsDNA, one strand shown
# T11 sequence: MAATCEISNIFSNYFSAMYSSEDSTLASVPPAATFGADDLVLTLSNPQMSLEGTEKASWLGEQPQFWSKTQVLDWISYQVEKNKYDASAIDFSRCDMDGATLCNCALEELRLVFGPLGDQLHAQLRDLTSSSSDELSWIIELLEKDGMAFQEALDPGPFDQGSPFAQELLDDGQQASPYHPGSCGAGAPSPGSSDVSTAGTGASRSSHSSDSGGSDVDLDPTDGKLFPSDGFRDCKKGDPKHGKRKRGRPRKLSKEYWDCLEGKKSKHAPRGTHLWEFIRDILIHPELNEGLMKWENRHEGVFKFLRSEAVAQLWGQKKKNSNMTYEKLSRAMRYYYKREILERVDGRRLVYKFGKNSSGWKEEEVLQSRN
# Summary of the method: as §1
# [18] = molecular target: ETV1 (Homo sapiens, UniProt P50549 1-477); settings: protein: recombinant; tags: N-terminal GST; dsDNA, one strand shown
# ETV1, sequence (P50549 whole entry): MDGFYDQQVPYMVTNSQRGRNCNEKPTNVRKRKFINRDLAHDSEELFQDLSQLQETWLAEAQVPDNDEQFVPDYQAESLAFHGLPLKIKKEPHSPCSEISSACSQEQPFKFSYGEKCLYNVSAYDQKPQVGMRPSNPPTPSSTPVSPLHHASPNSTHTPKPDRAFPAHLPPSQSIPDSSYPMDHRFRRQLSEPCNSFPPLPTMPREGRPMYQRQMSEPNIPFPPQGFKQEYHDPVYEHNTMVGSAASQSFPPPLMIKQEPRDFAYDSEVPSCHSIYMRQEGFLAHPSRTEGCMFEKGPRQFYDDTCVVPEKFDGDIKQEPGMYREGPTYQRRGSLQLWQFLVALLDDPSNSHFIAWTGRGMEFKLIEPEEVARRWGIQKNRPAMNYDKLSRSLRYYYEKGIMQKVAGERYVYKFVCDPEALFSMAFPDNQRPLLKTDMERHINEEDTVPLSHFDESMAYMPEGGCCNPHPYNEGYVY
# Summary of the method: as §1
sequence,measurement,setting,value
CCGGAA,binding signal,[1],"5.18 fold enrichment (6-mer frequency, TF over GST control)"
same,binding signal,[2],"6.13 fold enrichment (6-mer frequency, TF over GST control)"
same,binding signal,[3],"4.9 fold enrichment (6-mer frequency, TF over GST control)"
same,binding signal,[4],"6.79 fold enrichment (6-mer frequency, TF over GST control)"
same,binding signal,[5],"5.12 fold enrichment (6-mer frequency, TF over GST control)"
same,binding signal,[6],"5.9 fold enrichment (6-mer frequency, TF over GST control)"
same,binding signal,[7],"5.33 fold enrichment (6-mer frequency, TF over GST control)"
same,binding signal,[8],"5.79 fold enrichment (6-mer frequency, TF over GST control)"
same,binding signal,[9],"6.42 fold enrichment (6-mer frequency, TF over GST control)"
same,binding signal,[10],"8.09 fold enrichment (6-mer frequency, TF over GST control)"
same,binding signal,[11],"6.13 fold enrichment (6-mer frequency, TF over GST control)"
same,binding signal,[12],"1.68 fold enrichment (6-mer frequency, TF over GST control)"
same,binding signal,[13],"4.87 fold enrichment (6-mer frequency, TF over GST control)"
same,binding signal,[14],"4.92 fold enrichment (6-mer frequency, TF over GST control)"
same,binding signal,[15],"3.97 fold enrichment (6-mer frequency, TF over GST control)"
same,binding signal,[16],"5.1 fold enrichment (6-mer frequency, TF over GST control)"
same,binding signal,[17],"5.42 fold enrichment (6-mer frequency, TF over GST control)"
same,binding signal,[18],"6.04 fold enrichment (6-mer frequency, TF over GST control)"
